Reference: PubChem BioAssay
Unmarked numbers belong to inactive results. For some assays here: Entries with a potency or affinity are not part of this list. Activity calls are given as the source filed them. Unless noted, no rule for the calls is given here.

Columns and labels:
[1] = antimalarial activity against Dd2 strain (AID 2302;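 active = growth inhibition above 50% at the single 2 µM test dose, taken to imply half-maximal potency below 2 µM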;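 also: 0% = DMSO untreated growth and 100% = chloroquine plus artemisinin killed control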); details: P. falciparum Dd2 in RBCs, LDH growth readout, 72 h; at 2 µM; stronger effect = higher value
[2] = HepG2 cytotoxicity, primary screen, cytotoxicity control for P. falciparum antimalarial project, cell-based, ATP luminescence (AID 2303;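 active = inhibition above 50%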;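 also: 0% = DMSO wells and 100% = digitonin-killed cells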); details: HepG2 viability, 24-48 h, at 10 µM, stronger effect = higher value
[3] = target: L-lactate dehydrogenase (Plasmodium falciparum (isolate CDC / Honduras)) (UniProt Q27743); experiment: PfLDH activity inhibition – cell lysate, 3D7 strain, counter-screen for P. falciparum growth inhibition project (AID 2304);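 also: 0% = vehicle and 100% = reference inhibitor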; details: P. falciparum 3D7 crude extract, LDH APAD/NBT absorbance; at 2 µM; stronger effect = higher value
L-lactate dehydrogenase (Plasmodium falciparum (isolate CDC / Honduras)), sequence (Q27743 whole entry, looked up): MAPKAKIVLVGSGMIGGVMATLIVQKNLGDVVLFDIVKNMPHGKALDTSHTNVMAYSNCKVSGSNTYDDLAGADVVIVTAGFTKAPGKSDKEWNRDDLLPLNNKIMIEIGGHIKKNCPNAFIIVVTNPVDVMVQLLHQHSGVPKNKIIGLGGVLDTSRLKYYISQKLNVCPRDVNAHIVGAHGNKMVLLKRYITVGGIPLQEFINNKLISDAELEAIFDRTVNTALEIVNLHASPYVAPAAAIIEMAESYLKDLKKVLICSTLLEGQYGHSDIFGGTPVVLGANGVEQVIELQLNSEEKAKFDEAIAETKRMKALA

[4] = inhibition of 3D7 malaria parasite growth – strain 3D7 (AID 2306);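 also: 0% = DMSO wells and 100% = chloroquine plus artemisinin control wells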; details: P. falciparum 3D7 erythrocytic growth, LDH absorbance, 72 h; at 2 µM; stronger effect = higher value
[5] = target: Calcium-dependent protein kinase 1 (Plasmodium falciparum (isolate 3D7)) (UniProt P62344); experiment: PfCDPK1 kinase inhibitors, biochemical, TCAMS library (AID 1159585; cut-off not given, nearly all actives have IC50 up to about 0.98 µM;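 also: inhibitors leave more ATP so luminescence rises with inhibition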); details: recombinant PfCDPK1, Kinase-Glo ATP depletion luminescence
Calcium-dependent protein kinase 1 (Plasmodium falciparum (isolate 3D7)), sequence (P62344 whole entry, looked up): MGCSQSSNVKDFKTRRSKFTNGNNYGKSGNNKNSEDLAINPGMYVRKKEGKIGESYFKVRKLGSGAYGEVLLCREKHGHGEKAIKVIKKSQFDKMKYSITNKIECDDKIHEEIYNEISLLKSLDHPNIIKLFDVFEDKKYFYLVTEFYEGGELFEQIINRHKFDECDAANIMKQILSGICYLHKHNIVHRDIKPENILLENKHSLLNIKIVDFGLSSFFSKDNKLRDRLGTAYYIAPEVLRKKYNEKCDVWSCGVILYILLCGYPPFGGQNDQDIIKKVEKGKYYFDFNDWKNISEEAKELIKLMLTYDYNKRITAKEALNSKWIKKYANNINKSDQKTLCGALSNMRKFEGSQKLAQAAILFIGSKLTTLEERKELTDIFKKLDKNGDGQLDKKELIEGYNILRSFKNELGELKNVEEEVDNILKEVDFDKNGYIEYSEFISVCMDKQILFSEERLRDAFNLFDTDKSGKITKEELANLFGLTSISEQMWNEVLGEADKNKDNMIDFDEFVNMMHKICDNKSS

[6] = target: Plasmodium falciparum protein kinase 6 (PK6, PF3D7_1337100) (UniProt Q8IDW1); experiment: PfPK6 kinase inhibitors, biochemical, TCAMS library (AID 1159586); details: recombinant PfPK6, Kinase-Glo ATP depletion luminescence
Plasmodium falciparum protein kinase 6 (PK6, PF3D7_1337100), sequence (Q8IDW1 1-305): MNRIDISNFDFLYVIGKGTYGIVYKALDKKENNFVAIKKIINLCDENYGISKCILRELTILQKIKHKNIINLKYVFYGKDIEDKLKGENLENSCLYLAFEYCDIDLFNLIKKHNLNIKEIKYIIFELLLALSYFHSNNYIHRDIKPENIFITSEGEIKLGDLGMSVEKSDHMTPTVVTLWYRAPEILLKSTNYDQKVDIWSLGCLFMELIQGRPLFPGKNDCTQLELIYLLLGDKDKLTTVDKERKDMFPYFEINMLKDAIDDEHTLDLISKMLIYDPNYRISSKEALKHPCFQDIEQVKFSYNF

[7] = target: Protein kinase 7 (PK7), Plasmodium falciparum 3D7 (PF3D7_0213400) (UniProt Q7YTF7); experiment: inhibition of Plasmodium PK7 catalytic activity – biochemical, TCAMS antimalarial set, Kinase-Glo luminescence (AID 1159587); details: recombinant PfPK7, Kinase-Glo ATP depletion luminescence
Protein kinase 7 (PK7), Plasmodium falciparum 3D7 (PF3D7_0213400), sequence (Q7YTF7 1-343): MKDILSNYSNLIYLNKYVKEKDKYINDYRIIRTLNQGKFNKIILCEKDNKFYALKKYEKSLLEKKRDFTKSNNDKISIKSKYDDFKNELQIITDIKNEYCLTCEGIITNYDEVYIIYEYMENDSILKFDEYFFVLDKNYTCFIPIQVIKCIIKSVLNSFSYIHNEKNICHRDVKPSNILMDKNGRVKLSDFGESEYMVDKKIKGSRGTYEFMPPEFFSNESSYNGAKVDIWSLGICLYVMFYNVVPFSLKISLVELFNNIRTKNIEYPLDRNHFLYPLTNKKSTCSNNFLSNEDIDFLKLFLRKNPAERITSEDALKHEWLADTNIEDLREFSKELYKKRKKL

[8] = target: Calcium-dependent protein kinase 4 (Plasmodium falciparum (isolate 3D7)) (UniProt Q8IBS5); experiment: PfCDPK4 kinase inhibitors, biochemical, TCAMS library (AID 1159588; cut-off not given, nearly all actives have IC50 up to about 0.91 µM); details: recombinant PfCDPK4, Kinase-Glo ATP depletion luminescence
Calcium-dependent protein kinase 4 (Plasmodium falciparum (isolate 3D7)), sequence (Q8IBS5 whole entry, looked up): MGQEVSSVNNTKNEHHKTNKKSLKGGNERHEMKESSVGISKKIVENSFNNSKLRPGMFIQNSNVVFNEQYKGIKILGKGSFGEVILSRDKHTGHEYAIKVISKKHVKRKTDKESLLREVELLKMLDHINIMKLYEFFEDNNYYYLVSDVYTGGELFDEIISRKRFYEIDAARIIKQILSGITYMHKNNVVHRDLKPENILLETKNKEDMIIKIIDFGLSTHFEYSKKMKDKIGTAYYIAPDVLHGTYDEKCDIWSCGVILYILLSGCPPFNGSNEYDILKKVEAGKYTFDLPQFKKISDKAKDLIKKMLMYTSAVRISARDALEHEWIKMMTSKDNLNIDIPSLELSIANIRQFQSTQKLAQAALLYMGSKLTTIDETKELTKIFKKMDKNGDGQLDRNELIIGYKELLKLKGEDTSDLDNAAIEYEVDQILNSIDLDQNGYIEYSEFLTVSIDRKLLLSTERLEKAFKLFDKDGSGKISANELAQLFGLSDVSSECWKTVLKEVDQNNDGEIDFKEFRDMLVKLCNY

Row | Compound | growth inhibition [1] | inhibition [2] | inhibition [3] [%] | growth inhibition [4] | outcome [5] | outcome [6] | outcome [7] | outcome [8]
1 | CC(C)(C)c1cc(C(=O)N2CCN(c3nccnc3C#N)CC2)n(Cc2ccccc2)n1 | 93% (active) | -11% | -9 | 100% (active) | inactive | inactive | inactive | inactive
2 | CCCCCCn1c(Sc2ccc(C#N)c([N+](=O)[O-])c2)nnc1-c1cccs1 | 60% (active) | 26% | -4 | 97% (active) | inactive | inactive | inactive | inactive
3 | CC1CCN(CC[C@H]2CCCN2S(=O)(=O)c2cccc(NC(=O)c3ccc(-c4ccccc4)cc3)c2)CC1 | 36% | 38% | -6 | 87% (active) | inactive | inactive | inactive | inactive
4 | COc1cc(N)c(Cl)cc1C(=O)NC1CCC(NCC2CCCCC2)CC1 (stereo not drawn) | 85% (active) | 18% | 0 | 90% (active) | inactive | inactive | inactive | inactive
5 | Cc1[nH]c(C)c([N+](=O)[O-])c(=O)c1-c1ccc(Oc2ccc(OC(F)(F)F)cc2)cc1 | 97% (active) | -2% | -2 | 97% (active) | inactive | inactive | inactive | inactive
6 | COc1cc(-c2cnc(N)c(-c3nc4ccccc4[nH]3)c2)cc(OC)c1OC | 57% (active) | 59% (active) | 7 | 101% (active) | inactive | inactive | inactive | inactive
7 | O=C(Nc1ccc(C(=O)Oc2ccc(-c3ccccc3)cc2)cc1)N[C@@H](Cc1ccc(O)cc1)C(=O)NC1CCN(Cc2ccc(O)cc2)C1 (stereo partly drawn) | 60% (active) | -7% | 0 | 94% (active) | inactive | inactive | inactive | inactive
8 | O=C(c1cccc(Cl)c1)N1CCN(c2ccc([N+](=O)[O-])c(NC3CC3)c2)CC1 | 79% (active) | 11% | 4 | 100% (active) | inactive | inactive | inactive | inactive
9 | O=C(Nc1ccsc1C(=O)NC1CCCCC1)c1ccc(F)cc1 | 11% | 3% | 6 | 86% (active) | inactive | inactive | inactive | inactive
10 | Cc1cc(Nc2ccc(Cl)c(Cl)c2)n2nc(C)nc2n1 | 97% (active) | 6% | -4 | 97% (active) | inactive | inactive | inactive | inactive
11 | O=C(NC1CCN(c2ccnc(Nc3ccc(F)cc3)n2)C1)c1cc2ccccc2s1 (stereo not drawn) | 80% (active) | 6% | -8 | 99% (active) | inactive | inactive | inactive | inactive
12 | Nc1nc(N)c2c(ccc3c2ccn3CCCCO)n1 | 49% | 61% (active) | -2 | 93% (active) | inactive | inactive | inactive | inactive
13 | CCN(CCCN1CCCCC1)c1cc(C)nc(Nc2ccc(C)c(F)c2)n1 | 92% (active) | 20% | -5 | 102% (active) | inactive | inactive | inactive | inactive
14 | O=C(Nc1ccc(Br)cc1)N(CCN1CCOCC1)CC(O)COCc1ccc(Cl)c(Cl)c1 (stereo not drawn) | 52% (active) | 16% | -5 | 94% (active) | inactive | inactive | inactive | inactive
15 | CON=Cc1ccn(-c2ccc(O)c3c2C[C@H]2C[C@H]4[C@H](N(C)C)C(=O)C(C(N)=O)=C(O)[C@@]4(O)C(=O)C2=C3O)c1 | 70% (active) | 3% | -1 | 96% (active) | inactive | inactive | inactive | inactive
16 | CC(NC(=O)c1ccc(O)c(-c2ccc(Cl)c(Cl)c2)c1)C(=O)NCCN1CCCC1 (stereo not drawn) | 9% | -5% | -2 | 99% (active) | inactive | inactive | inactive | inactive
17 | CN(C(=O)c1ccccc1)[C@@H]1c2cc(C#N)ccc2OC(C)(C)[C@H]1O | 4% | 8% | -3 | 97% (active) | inactive | inactive | inactive | inactive
18 | c1ccc(Oc2ccc(Nc3ccnc4ccc(-c5ccco5)cc34)cc2)cc1 | 32% | -4% | -1 | 87% (active) | inactive | inactive | inactive | inactive
19 | CCNc1cc(C(=O)N[C@@H](Cc2ccccc2)[C@H](O)CN[C@@H]2CCc3ccccc32)cc(N2CCCC2=O)c1 | 93% (active) | -5% | 6 | 92% (active) | inactive | inactive | inactive | inactive
20 | CCN(CC)CCNC(=O)c1ccc(NC(=O)c2ccc(-c3cc(NC(=O)CC4CCCC4)ccc3C)cc2)cc1 | 95% (active) | 12% | -5 | 99% (active) | inactive | inactive | inactive | inactive
21 | CC(C)c1cn2c3c(cc(C(=O)N[C@@H](Cc4ccccc4)[C@H](O)CNC4CCOCC4)cc13)N(C)S(=O)(=O)CC2 | 99% (active) | 9% | -6 | 98% (active) | inactive | inactive | inactive | inactive
22 | COc1ccc(NC(=O)c2ccc(-c3nc(-c4ccccc4)cs3)cc2)cc1N1CCN(C)CC1 | 13% | 17% | -3 | 93% (active) | inactive | inactive | inactive | inactive
23 | O=C(Nc1ccc(C(F)(F)F)cc1)c1cccc(S(=O)(=O)NC2CCN(CC3CCCCC3)C2)c1 (stereo not drawn) | 10% | 32% | -2 | 98% (active) | inactive | inactive | inactive | inactive

Row | Compound | growth inhibition [1] | inhibition [2] | inhibition [3] [%] | growth inhibition [4] | outcome [5] | outcome [6] | outcome [7] | outcome [8]
24 | CS(=O)(=O)CCNCc1nc(-c2ccc3c(Nc4ccc(Cl)cc4F)ccnc3c2)cs1 | 28% | 19% | 1 | 88% (active) | inactive | inactive | inactive | inactive
25 | Nc1c2ccccc2nc2cc([N+](=O)[O-])ccc12 | 26% | 92% (active) | -1 | 98% (active) | inactive | inactive | inactive | inactive
26 | Cc1cc(Nc2cccc(C(F)(F)F)c2)nc(NCc2ccccc2)n1 | 95% (active) | 17% | 0 | 102% (active) | inactive | inactive | inactive | inactive
27 | FC(F)(F)c1ccc2nc(-c3ccc(-c4ccc(CNCc5ccccc5)cc4)cc3)[nH]c2c1 | 96% (active) | 22% | -5 | 101% (active) | inactive | inactive | inactive | inactive
28 | c1ccc(-c2ccc(CNCc3ccc(-c4cccc(-c5nc6ccccc6[nH]5)c4)cc3)s2)nc1 | 80% (active) | 48% | -1 | 98% (active) | inactive | inactive | inactive | inactive
29 | COC(=O)c1ccc(-c2ccc(-c3cccnc3)cc2C)cc1 | 98% (active) | 81% (active) | 3 | 100% (active) | inactive | inactive | inactive | inactive
30 | CN(C)Cc1ccc(-c2cccc(NC(=O)c3ccc(Cl)cc3)c2)cc1 | 13% | 24% | 3 | 94% (active) | inactive | inactive | inactive | inactive
31 | COc1ccc2nccc([C@@H](O)CN3CCC(NCc4nc5c([N+](=O)[O-])cccc5[nH]4)CC3)c2c1 | 84% (active) | 13% | -2 | 101% (active) | inactive | inactive | inactive | inactive
32 | COc1c(OC)c(OC)c2ccccc2c1CNCCCCCCNCc1c(OC)c(OC)c(OC)c2ccccc12 | 71% (active) | 99% (active) | 3 | 100% (active) | inactive | inactive | inactive | inactive
33 | COc1ccc(-n2nc(C(=O)NCc3ccccc3OC)c3ccccc3c2=O)cc1 | 94% (active) | 2% | 0 | 102% (active) | inactive | inactive | inactive | inactive
34 | Cn1nccc1C(=O)NCCNCc1cccc(-c2cccc(-c3nc4ccc(C(F)(F)F)cc4[nH]3)c2)c1 | 99% (active) | 39% | -7 | 102% (active) | inactive | inactive | inactive | inactive
35 | CC[C@H](C)CNC(=O)c1cncc(-c2ccc(CNC3CCCC3)cc2)c1 | 5% | -25% | 0 | 97% (active) | inactive | inactive | inactive | inactive
36 | Cc1ccc(-n2nc3ccc(NC(=O)c4ccc([N+](=O)[O-])o4)cc3n2)cc1C | 95% (active) | 20% | -3 | 94% (active) | inactive | inactive | inactive | inactive
37 | Nc1ncc(-c2cc3ccccc3o2)c(N)n1 | 2% | -3% | 0 | 81% (active) | inactive | inactive | inactive | inactive
38 | CC[C@H]1CN(Cc2ccccc2Br)CC[C@H]1CCCc1ccnc2ccc(O)cc12 | 2% | 12% | -4 | 86% (active) | inactive | inactive | inactive | inactive
39 | CN(CCCNC(=S)NC12CC3CC(CC(C3)C1)C2)CCCNc1ccnc2cc(Cl)ccc12 | 98% (active) | 73% (active) | 8 | 100% (active) | inactive | inactive | inactive | inactive
40 | Cc1cc(C)cc(OCC(O)CN(Cc2cc(Cl)cc(Cl)c2)C(=O)Nc2ccc(Cl)cc2)c1 (stereo not drawn) | 43% | -9% | -2 | 97% (active) | inactive | inactive | inactive | inactive
41 | O=C(Cn1c(SCc2cccc(F)c2F)cc(=O)c2ccccc21)N(CCN1CCCCC1)Cc1ccc(-c2ccc(C(F)(F)F)cc2)cc1 | 82% (active) | 41% | -1 | 99% (active) | inactive | inactive | inactive | inactive
42 | CCCc1ccc(N2C(N)=NC(N)=NC2(C)C)cc1 | -2% | 59% (active) | 6 | 94% (active) | inactive | inactive | inactive | inactive
43 | CC(C)NCc1ccc(-c2cccc(NC(=O)c3cccc(Cl)c3)c2)cc1 | 87% (active) | 24% | 1 | 100% (active) | inactive | inactive | inactive | inactive
44 | COc1ccc(Nc2ncc3c(-c4cccc(NC(=O)CC(C)C)c4)c[nH]c3n2)cc1OC | 71% (active) | 37% | 5 | 101% (active) | inactive | inactive | inactive | inactive
45 | CCOC(=O)c1ccc2nc(-c3ccc(C(=O)NCc4ccc(C(C)(C)C)cc4)cc3)[nH]c2c1 | 34% | -9% | -3 | 94% (active) | inactive | inactive | inactive | inactive
46 | CCCCCn1c(Sc2ccc(C#N)c([N+](=O)[O-])c2)nnc1-c1ccc(Cl)cc1 | 29% | 18% | 3 | 88% (active) | inactive | inactive | inactive | inactive
